Here are results for 8 molecules from PubChem BioAssay (NCI).

SMILES strings stand for the structures. The panel holds about 83,000 compounds, 20% with a hit somewhere; the sample as a whole holds those more often.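 Cell lines were cultured in 96-well plates, exposed to a single compound concentration, and assessed for percent growth 48 hours later.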 A number with no mark means an inactive call. The source made the active and inactive calls. The calls were made as follows: active = growth percent below 10; inactive = the rest.

Among the test systems are SK-MEL-2 melanoma; SN12C renal; UO-31 renal; TK-10 renal; ACHN renal; CAKI-1 renal; A498 renal; MOLT-4 leukemia; SR leukemia; RPMI-8226 leukemia; OVCAR-8 ovarian; OVCAR-5 ovarian; OVCAR-4 ovarian; SK-OV-3 ovarian; IGROV1 ovarian; OVCAR-3 ovarian; HS 578T breast; NCI/ADR-RES ovarian; CCRF-CEM leukemia.
What all share (assay): NCI-60 one-dose screen, 48 h (100 = growth as untreated, 0 = no growth, -100 = all killed)
Common to all, as to conditions: 10 µM unless noted

As for `CCCCCCCCCCOC(C)=O`, the growth is 116% in the test with SK-MEL-2 melanoma; 103% in the test on SN12C renal; 89% in the test on UO-31 renal; 116% in the test with TK-10 renal; 98.8% in the test with ACHN renal; 79.8% in the test on CAKI-1 renal. Further, the growth was 108% with A498 renal; 103% with MOLT-4 leukemia; 98.6% with SR leukemia; 99.1% in the test on RPMI-8226 leukemia; 101% in the test with OVCAR-8 ovarian; 101% with OVCAR-5 ovarian. Besides, the growth is 103% with OVCAR-4 ovarian; 110% in the test on SK-OV-3 ovarian; 96.2% in the test with IGROV1 ovarian; 110% with OVCAR-3 ovarian; 101% in the test on HS 578T breast; 111% in the test on NCI/ADR-RES ovarian.
Regarding `CCOC(=O)CNC(=O)C1(NC(=O)CNC(=O)OCc2ccccc2)CCCC1`, the growth in the test on SK-MEL-2 melanoma is 107%; in the test with SN12C renal, 93.8%; in the test with UO-31 renal, 98.6%; in the test on TK-10 renal it was 102%; with ACHN renal, 103%; with CAKI-1 renal it was 95.2%. The growth was 102% in the test on A498 renal; 102% in the test on CCRF-CEM leukemia; 106% in the test with MOLT-4 leukemia; 103% in the test on SR leukemia; 107% in the test with OVCAR-8 ovarian; 95.1% in the test with OVCAR-5 ovarian. Further, the growth in the test on OVCAR-4 ovarian was 106%; with SK-OV-3 ovarian it was 104%; in the test with OVCAR-3 ovarian it was 142%; in the test on HS 578T breast, 125%; in the test with NCI/ADR-RES ovarian, 105%.
Consider `COc1ccc(CCN2C(=O)CCC3=C2CCCC3=O)cc1OC`, for which the growth in the test on SK-MEL-2 melanoma was 122%; with SN12C renal, 101%; in the test with UO-31 renal it was 81.8%; in the test with TK-10 renal, 114%; in the test on ACHN renal, 100%; in the test with CAKI-1 renal, 109%. Besides, the growth in the test with A498 renal was 103%; in the test with MOLT-4 leukemia it was 103%; in the test on SR leukemia, 101%; with RPMI-8226 leukemia, 98.1%; with OVCAR-8 ovarian, 102%; in the test on OVCAR-5 ovarian it was 104%. Besides, the growth with OVCAR-4 ovarian was 102%; in the test with SK-OV-3 ovarian, 100%; in the test with IGROV1 ovarian it was 108%; in the test with OVCAR-3 ovarian it was 120%; in the test with HS 578T breast, 94.6%; in the test with NCI/ADR-RES ovarian, 98.2%.
With `O=C(Nc1ccc(Cl)cc1)Nc1nc2ccc(OC(F)(F)F)cc2o1`, the growth was 131% in the test on SK-MEL-2 melanoma; 92.5% in the test on SN12C renal; 87.9% in the test with UO-31 renal; 92.9% in the test on TK-10 renal; 89.4% with ACHN renal; 92.7% in the test with CAKI-1 renal. Moreover, the growth was 119% in the test on A498 renal; 80.1% in the test with CCRF-CEM leukemia; 76.4% in the test on MOLT-4 leukemia; 85.4% in the test on OVCAR-8 ovarian; 95.9% with OVCAR-5 ovarian; 83.7% in the test on OVCAR-4 ovarian. Besides, the growth with SK-OV-3 ovarian is 103%; with IGROV1 ovarian, 130%; in the test on OVCAR-3 ovarian, 74.3%; with HS 578T breast, 143%; in the test with NCI/ADR-RES ovarian, 95%.
Regarding `CC[C@@H](C)/C=C(C)/C=C/C(O)=C1\C(=O)N[C@@H](Cc2ccc(OC(=O)[C@@](OC)(c3ccccc3)C(F)(F)F)cc2)C1=O`, the growth in the test with SK-MEL-2 melanoma is 80.2%; in the test on SN12C renal, 86.5%; with UO-31 renal it was 70.9%; in the test on TK-10 renal, 96.8%; in the test with ACHN renal, 103%; in the test on CAKI-1 renal, 30.5%. The growth in the test on A498 renal is 64.7%; with CCRF-CEM leukemia, 29.7%; with MOLT-4 leukemia, 41.6%; with SR leukemia, 62.6%; in the test on OVCAR-8 ovarian, 103%; in the test on OVCAR-5 ovarian, 120%. In addition, the figures for the growth in the test on SK-OV-3 ovarian, in the test on OVCAR-3 ovarian and with HS 578T breast were 112%, 67.8% and 67.8%, respectively.
`O=C1OC2(c3ccccc31)c1ccccc1-c1ccccc12`: the growth was 65% in the test on SK-MEL-2 melanoma; 90.4% in the test with SN12C renal; 65.7% with UO-31 renal; 82.7% with TK-10 renal; 101% in the test with ACHN renal; 62.3% in the test with CAKI-1 renal. In addition, the growth with A498 renal was 69.8%; in the test with CCRF-CEM leukemia it was 72.4%; in the test on MOLT-4 leukemia, 82.9%; in the test on SR leukemia it was 41.4%; in the test with OVCAR-8 ovarian, 101%; in the test on OVCAR-5 ovarian, 88.4%. The growth with OVCAR-4 ovarian is 82.9%; in the test on SK-OV-3 ovarian, 91.7%; in the test on IGROV1 ovarian it was 90.6%; with OVCAR-3 ovarian, 93.6%; in the test with HS 578T breast it was 83.4%; in the test on NCI/ADR-RES ovarian, 90.8%.
Regarding `CCCCCc1c(C)[nH]c(/C=C2\N=C(c3ccc[nH]3)C=C2Oc2ccc(Cl)cc2)c1C`, the growth in the test on SK-MEL-2 melanoma is -73.1% [100 µM] (active); with SN12C renal, -7.03% [100 µM] (active); in the test on UO-31 renal it was -53% [100 µM] (active); in the test with TK-10 renal it was -6.56% [100 µM] (active); in the test with ACHN renal it was -48% [100 µM] (active); in the test on CAKI-1 renal, -22.7% [100 µM] (active). Besides, the growth in the test on A498 renal is -49% [100 µM] (active); with MOLT-4 leukemia, -23.6% [100 µM] (active); in the test on SR leukemia it was -9.44% [100 µM] (active); in the test on RPMI-8226 leukemia, -32.8% [100 µM] (active); with OVCAR-8 ovarian, -21.5% [100 µM] (active); with OVCAR-5 ovarian, -3.17% [100 µM] (active). For the same molecule, the growth was 12.6% [100 µM] in the test with OVCAR-4 ovarian; 1.44% [100 µM] (active) in the test with SK-OV-3 ovarian; 13.3% [100 µM] in the test with IGROV1 ovarian; -96.2% [100 µM] (active) with OVCAR-3 ovarian; 3.26% [100 µM] (active) in the test with HS 578T breast; 5.31% [100 µM] (active) in the test on NCI/ADR-RES ovarian.
For the molecule `Cc1nn(-c2nc3ccccc3s2)c(C)c1Oc1ccccc1O`, the growth in the test on SK-MEL-2 melanoma was -9.64% (active); in the test on SN12C renal, 73.2%; in the test with UO-31 renal it was 38.9%; in the test on TK-10 renal it was 100%; in the test on ACHN renal it was 57.8%; in the test on CAKI-1 renal, 98.8%. For the same molecule, the growth in the test on A498 renal is 51.7%; in the test on CCRF-CEM leukemia, 76.6%; in the test on MOLT-4 leukemia it was 31.6%; in the test with SR leukemia it was 19.6%; in the test with RPMI-8226 leukemia, 33.1%; with OVCAR-8 ovarian it was 50.6%. The growth with OVCAR-5 ovarian is 121%; in the test with OVCAR-4 ovarian it was 74.9%; in the test on SK-OV-3 ovarian it was 75.3%; in the test on OVCAR-3 ovarian, 75.5%; in the test on HS 578T breast it was 39%; with NCI/ADR-RES ovarian, 101%.
